The structures appear in SMILES notation. Screen size: about 93,000 compounds; about 160 (0.17%) were called active.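 How the source made its calls: active means cell count reduction exceeding the screen mean by over 5 SD, scaled to untreated wells per plate (cut at about 78% in these data); inactive means the rest.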 What follows is part of a selection rich in actives, with near analogues and random picks from the rest.

A short description of the assay: cytotoxicity in TNFa-stimulated HUVEC, primary screen, cytotoxicity control for VCAM1 expression modulator project, imaging, Hoechst nuclei count (AID 848).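 Further: cells counted after 24 h of TNF alpha exposure following the 1 h pretreatment.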 The note with it: HUVEC TNFalpha-stimulated, at 2 µM, hits give high values.
Turning to `CCOc1cccc(SCc2noc(C(=O)NC(C)C)c2C(=O)O)c1`, the cell count reduction is -41.1% (inactive).

Regarding `Cc1ccc(NC(=O)CN2CCc3ccccc3C2)cc1`, the cell count reduction was -11.7% (inactive).

For the compound `CNC(=S)NNC(=O)c1sccc1OCc1ccccc1`, the cell count reduction was -14.5% (inactive).

`CCOc1cc(CNCCN(C)C)c(Cl)cc1OCC(=O)NCCc1ccccc1`: the cell count reduction was 8.2% (inactive).

In the case of `CN(C(=O)CC(NC(=O)c1ccccc1)(c1ccccc1)c1ccccc1)c1ccccc1`, the cell count reduction is 3.7% (inactive).

With `Cc1ccc(NC(=S)NCCN2CCOCC2)cc1`, the cell count reduction is -14.3% (inactive).

Take `Cc1ccc(/C=N/NC(=O)c2sccc2OCc2ccc(F)cc2)cc1`: the cell count reduction was -8.8% (inactive).

`O=C(NN1C(=O)C2C3C=CC(C4CC34)C2C1=O)c1ccc(Cl)cc1` (stereo not given): the cell count reduction is 5.4% (inactive).

Consider `O=C(NCC1CCCO1)/C(=C\c1ccco1)NC(=O)c1ccccc1` (stereo not given), for which the cell count reduction is 4.8% (inactive).

For the compound `Cc1cccc(N(C(=O)c2ccc(CN3CCOCC3)o2)C(C(=O)NC2CCCCC2)c2ccc(F)cc2)c1` (stereo not given), the cell count reduction was -36.1% (inactive).

Consider `CCOC(=O)C1=C(C)Nc2sc(C(=O)c3ccc(Br)cc3)c(N)c2C1c1ccc(C(=O)OC)cc1` (stereo not given), for which the cell count reduction was -15.9% (inactive).

Take `Cc1ccc(S(=O)(=O)N(CC(=O)NCCSC2CCCCC2)c2ccccc2F)cc1`: the cell count reduction is -49.8% (inactive).

`Cc1ccc(CNC(=O)CCNC(=O)Cn2ccc3ccccc3c2=O)cc1`: the cell count reduction was -15.5% (inactive).

For `Cc1ccc(N2CCN(C3=NC(=O)/C(=C\c4cccs4)S3)CC2)cc1`, the cell count reduction was -5.4% (inactive).

For the compound `COc1ccc(C)cc1NC(=O)CCC(=O)Nc1nnc(C(F)(F)F)s1`, the cell count reduction is -16% (inactive).

Regarding `O=C(c1cccc(F)c1)N1CCN(c2ccc([N+](=O)[O-])c(N3CCCCC3)c2)CC1`, the cell count reduction is -7.8% (inactive).

Take `COc1ccc(/C=C(\NC(=O)c2ccc(OC)c(OC)c2)C(=O)NCCc2c[nH]c3ccccc23)cc1`: the cell count reduction is -3.8% (inactive).

As to `Cc1cc2[nH]ncc2cc1NC(=S)NC(=O)c1ccccc1`, the cell count reduction was -6% (inactive).

For the compound `COc1ccc(CN2CCn3ncc(C(=O)Nc4ccc(Cl)cc4Cl)c3C2=O)cc1`, the cell count reduction is -5.8% (inactive).

For the compound `C/C(=N\NS(=O)(=O)c1ccc(Br)cc1)c1cccs1`, the cell count reduction is -23.7% (inactive).

On to `Cc1cc(C)nc(SC(C)C(=O)N/N=C/c2cccs2)n1` (stereo not given), for which the cell count reduction is -19.7% (inactive).

In the case of `CC(C)c1ccc(/C=C/C(=O)NNC(=O)c2cccnc2)cc1`, the cell count reduction was -4.2% (inactive).

Take `O=C(Cc1ccc2c(c1)CCCC2)Nc1ccccc1Cl`: the cell count reduction was 7.2% (inactive).

In the case of `COc1cc(OC)cc(C(=O)NC(=S)N2CCN(c3ccc(C(F)(F)F)cc3[N+](=O)[O-])CC2)c1`, the cell count reduction was -5.1% (inactive).

In the case of `Cc1c(NC(=O)CCCOc2ccccc2)cccc1[N+](=O)[O-]`, the cell count reduction is 15.7% (inactive).

As for `COc1ccc(NC(=O)/C(Cl)=C(/Cl)S(=O)Cc2ccc(C)cc2)cn1` (stereo not given), the cell count reduction is 81.9% (active).

As for `COc1ccc(Oc2coc3cc(OC(=O)c4cncc(Br)c4)ccc3c2=O)cc1`, the cell count reduction is 7% (inactive).

With `COc1cccc(NC(=O)Cc2ccc(C)cc2)c1`, the cell count reduction is -6.5% (inactive).

`O=C(CNC(=O)OCc1ccccc1)Oc1cc2oc(=O)cc(-c3ccccc3)c2cc1Cl`: the cell count reduction is 0% (inactive).

In the case of `Cc1ccc2nc(Nc3ccccc3O)nc(-c3ccccc3)c2c1`, the cell count reduction is -13.2% (inactive).

As to `COc1ccc(NS(=O)(=O)c2ccc(NC(=S)NC(=O)CC(C)C)cc2)cc1`, the cell count reduction is -22.5% (inactive).

`COc1ccc(CC(=O)Nc2sc(Cc3ccccc3)c(C)c2C(N)=O)cc1`: the cell count reduction was -1.7% (inactive).

Take `C(=N/N1CCN(c2ccccc2)CC1)/c1cccs1`: the cell count reduction is -6.5% (inactive).

For the compound `O=C1CSC(c2ccccc2)N1c1nc(-c2ccc(Cl)cc2Cl)cs1` (stereo not given), the cell count reduction is 12.4% (inactive).

Consider `O=C(CCC(=O)OCc1cccc(C(=O)Oc2ccccc2)c1)Nc1cccc2ccccc12`, for which the cell count reduction was -13% (inactive).

For the compound `COc1ccc(CC(=O)Nc2ccc(-c3nnc(-c4ccc(C)cc4)o3)cc2)cc1`, the cell count reduction is -17.7% (inactive).

For `O=C1CCCC2=C1C(c1ccccc1)n1c(s/c(=C/c3cccc(F)c3)c1=O)=N2` (stereo not given), the cell count reduction was -15.2% (inactive).

Take `CCCCNC(=O)CSc1nc2ccc(NC(=O)CSc3nnc(COc4ccccc4C)n3C)cc2s1`: the cell count reduction was -20.8% (inactive).

With `CCC(c1nnnn1C(C)(C)C)N(Cc1cc2cccc(C)c2n2nnnc12)C1CCCC1` (stereo not given), the cell count reduction is -17% (inactive).

In the case of `Cc1ccc(-n2nc(N)c3c(=O)oc(N(C)C)nc32)cc1`, the cell count reduction was 5% (inactive).

`CN(C)C(CNC(=O)CCCOc1ccccc1)c1ccco1` (stereo not given): the cell count reduction was -22.1% (inactive).

Turning to `COc1cc(/C=C(/NC(=O)c2ccccc2)C(=O)Nc2cccc(O)c2)c([N+](=O)[O-])cc1OC`, the cell count reduction is -6.3% (inactive).

Take `CCNC(=S)N1CCN(C(=O)c2ccco2)CC1`: the cell count reduction was 15% (inactive).

As to `O=C(c1ccccc1)C(Cn1cncn1)C(Sc1ccccc1)c1ccccc1` (stereo not given), the cell count reduction was -17.7% (inactive).

As for `Cc1nn(Cc2ccccc2Cl)c(C)c1NC(=O)Cn1nc([N+](=O)[O-])c(Cl)c1C`, the cell count reduction was 10.2% (inactive).

With `O=C1CCN(C(=O)Nc2ccccc2)N1`, the cell count reduction was -11.8% (inactive).

Consider `COC(=O)CNC(=O)c1ccccc1[N+](=O)[O-]`, for which the cell count reduction was -19.5% (inactive).

`CC1CN(c2nc(-c3ccccc3)nnc2-c2ccccc2)CC(C)O1` (stereo not given): the cell count reduction was -11% (inactive).

As for `CC(C)(CCl)C(=O)Nc1ccc(Sc2ccc(F)cc2)cc1`, the cell count reduction is -6.3% (inactive).

Turning to `CC(=O)N/C(=C/c1ccc(Cl)cc1)C(=O)NCCc1c[nH]c2ccccc12`, the cell count reduction is -23.5% (inactive).

On to `Cc1ccc(NC(=S)NC(=O)c2ccc(-c3ccccc3)cc2)c(C)c1`, for which the cell count reduction is -14.1% (inactive).

In the case of `COc1c(Cl)cc(C(=O)Nc2ccc(Cl)cn2)cc1Cl`, the cell count reduction was -4.4% (inactive).

Take `CCC(=O)NNc1cc(=O)c2c(=O)n(C)c(=O)n(C)c2[nH]1`: the cell count reduction is 13% (inactive).

As for `CCC(=O)NCCc1nc2ccccc2n1CC`, the cell count reduction is 14.3% (inactive).

Consider `O=C1Nc2cc(Cl)c(Cl)cc2N(O)N1c1cc(Cl)cc(Cl)c1`, for which the cell count reduction was -19.6% (inactive).

Values taken from PubChem BioAssay AID848 (Columbia University Molecular Screening Center, 2007).
